# From PubChem BioAssay
# nsP2pro inh: blocks chikungunya virus nsP2 protease peptide cleavage | FRET peptide cleavage, nsP2pro, fluorescence 1 h | Potency, µM (titrated, usually from 24.9 µM), without a hit: top-dose activity change, negative = inhibition, hits mostly inhibitors | Q8JUX6 | 1.1% of 31,000 active | AID 1964107; note: nearly all actives have a fitted effect of over 60% in size
#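 FRET cleavage of 2.5 uM peptide 2 by 150 nM CHIKV protease domain at pH 8.0 (Tris, Tween 20). Compounds at 7 concentrations (up to 25 uM) preincubated 15 min. Fluorescence read after 1 h at room temperature.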
# nsP2 cell sec: cell-based CHIKV nsP2 protease inhibition, secondary. shares compounds with nsP2pro inh. cell-based CHIKV nsP2 protease reporter assay. Potency, µM (highest dose often 51.1 µM), without a hit: at the top dose activity change, negative = inhibition, most hits filed as inhibitors. 10% of 450 active. AID 1964100; note: nearly all actives have a fitted effect of over 70% in size
# CHIKV NSP2 FL: inhibits full-length CHIKV NSP2 enzyme | shares compounds with nsP2pro inh | Full-length CHIKV NSP2 protease enzymatic counterscreen | Potency, µM (titrated, usually from 50.7 µM), inactives show top-dose activity change, negative = inhibition, hits mostly inhibitors | 39% of 410 active | AID 1964101; note: nearly all actives have a fitted effect of over 65% in size
# Furin counterscr: human furin inhibition, counterscreen for nsP2pro inhibitors. Potency, µM (series often up to 50.6 µM), without a hit: at the highest dose activity change, negative = inhibition, actives largely listed as inhibitors. shares compounds with nsP2pro inh. 6% of 410 active. AID 1964102. Recombinant human furin enzymatic counterscreen, fluorogenic substrate
# nsP2 NS23 pep: nsP2pro inhibition on native NS2/3 peptide substrate; shares compounds with nsP2pro inh; Purified CHIKV nsP2 protease, endogenous NS2/3 peptide cleavage; Potency, µM (doses to about 51 µM), for inactives: top-dose activity change, negative = inhibition, actives largely listed as inhibitors; 34% of 410 active; AID 1964103; note: nearly all actives have a fitted effect of over 55% in size
# Papain cs: inhibits papain in a CHIKV nsP2 protease selectivity counterscreen. shares compounds with nsP2pro inh. purified papain protease activity, enzymatic inhibition. Potency, µM (highest dose often 51 µM), for the others: top-dose activity change, negative = inhibition, most hits filed as inhibitors. 5% of 410 active
# Target sequence (P00784 whole entry, looked up): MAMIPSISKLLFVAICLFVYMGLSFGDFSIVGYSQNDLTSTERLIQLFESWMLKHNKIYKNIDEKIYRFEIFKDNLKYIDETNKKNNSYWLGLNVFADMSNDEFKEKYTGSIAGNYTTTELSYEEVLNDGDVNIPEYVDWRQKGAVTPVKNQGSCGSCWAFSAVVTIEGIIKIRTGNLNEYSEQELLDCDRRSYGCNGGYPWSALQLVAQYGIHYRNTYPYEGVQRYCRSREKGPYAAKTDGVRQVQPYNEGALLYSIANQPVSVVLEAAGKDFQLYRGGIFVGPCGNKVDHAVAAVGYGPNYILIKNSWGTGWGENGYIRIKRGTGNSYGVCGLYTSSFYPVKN
# nsP2pro confirm: confirmation of CHIKV nsP2 protease inhibitors | shares compounds with nsP2pro inh | CHIKV nsP2 protease enzymatic activity, qHTS | Potency, µM (doses to about 25.5 µM), for the others: top-dose activity change, negative = inhibition, usual class: inhibitors | 43% of 410 active | AID 1964105; note: nearly all actives have a fitted effect of over 75% in size
# HCV NS3 4A cs: selectivity counter-screen for CHIKV nsP2 protease inhibitors: HCV NS3/4A; HCV NS3/4A protease biochemical counterscreen; Potency, µM (doses to about 50.9 µM), actives largely listed as inhibitors; 20% of 410 active; shares compounds with nsP2pro inh; note: nearly all actives have a fitted effect of over 55% in size
# Active calls of the source: *; i = inactive; ? = inconclusive; ! = a repeat was not active; [ ] = another dose, or the depositor's remark. Only a selection was taken, and hits are over-represented in it overall. Calls come from the whole dose curve. % is set by controls: 0 for no effect and ±100 for the full control effect; potency is the fitted concentration of half-maximal effect.
SMILES,nsP2pro inh,others
CC1=CC(=O)C[C@H]2[C@@H]1CC[C@@H](C)[C@]21CO[C@H](c2ccoc2)C1=O,?,nsP2 cell sec=1%[33.5 µM];CHIKV NSP2 FL=-21%[33.5 µM];Furin counterscr=6%[33.5 µM];nsP2 NS23 pep=i;Papain cs=-5%[33.5 µM];nsP2pro confirm=10%[16.7 µM];HCV NS3 4A cs=i
COCC(=O)N[C@H]1C[C@H]2C(=O)NC[C@@H](CCC(=O)N3CCN(c4ccccn4)CC3)N2C1,-3%,
CC1=C(C(=O)c2ccccc2)C(c2ccccc2Cl)N=C(Nc2nc3ccccc3o2)N1 (stereo unspecified),i,
Oc1cc(CNC(=S)/C=C/c2cc(O)c(O)c(Br)c2)cc(O)c1O,5.6µM*,nsP2 cell sec=0.22µM*;CHIKV NSP2 FL=15µM*;Furin counterscr=?;nsP2 NS23 pep=6.5µM*;Papain cs=?;nsP2pro confirm=5µM*;HCV NS3 4A cs=3.7µM*
Nc1ccc(-c2cnc(N)c(-c3ccc(Cl)cc3)c2)cn1,-2%,
C#CCCC(=O)Nc1sc2c(c1-c1nc3ccccc3s1)CCNC2,1%,
C=C(C(=O)O)C1CCC2(C)CCC(O)C(=C)C2C1 (stereo unspecified),80%,
COc1ccc(CNc2nc(-c3ccco3)nn2S(=O)(=O)c2ccc3ccccc3c2)cc1OC,?,nsP2 cell sec=15%
CC(O)C(CO)NC(=O)C1CSSCC(NC(=O)C(N)Cc2ccccc2)C(=O)NC(Cc2ccccc2)C(=O)NC(Cc2c[nH]c3ccccc23)C(=O)NC(CCCCN)C(=O)NC(C(C)O)C(=O)N1 (stereo unspecified),72%[10 µM],
COCCn1c(C)cnc1CCNC(=O)NCC(C)C,i,
CCc1noc(-c2cn(C3CCN(C(=O)Cc4cccc(OC)c4)CC3)nn2)n1,1%,
COC(=O)c1c(NC(=O)CCCOc2cccc(C)c2)sc2c1C(C(=O)OC)CC2 (stereo unspecified),1.9µM*,nsP2 cell sec=15µM*!;CHIKV NSP2 FL=18µM*;Furin counterscr=-12%;nsP2 NS23 pep=5.2µM*;Papain cs=-11%;nsP2pro confirm=2.5µM*;HCV NS3 4A cs=i
O=C1COc2ccc(N3CCCC3)nc2CN1Cc1ccc(C(F)(F)F)cc1,2%[39.2 µM],
CC(=O)Nc1ccc(S(=O)(=O)Nc2cccc3cccnc23)cc1,i,
O=C(Nc1ccc(F)cc1)N[C@H]1[C@H](O)[C@@H](N2CCCC2)[C@@H]2OC[C@H]1O2,-6%[39.2 µM],
CC(C)C[C@H](N)c1nnc(SCc2ccc(Cl)cc2Cl)o1,?,nsP2 cell sec=31%
CCCCCCCCCCCCCC(=O)O,-32%,
CO[C@@H](Cc1ccc(OCCc2nc(-c3ccccc3)oc2C)c2ccsc12)C(=O)O,9.9µM*,nsP2 cell sec=21%;CHIKV NSP2 FL=0%;Furin counterscr=-6%;nsP2 NS23 pep=i;Papain cs=?;nsP2pro confirm=?;HCV NS3 4A cs=i
O=C(C1CC1)N1CCC(C(=O)N2CC(Oc3ccc4c(c3)OCO4)C2)CC1,7.9µM*,nsP2 cell sec=7%;CHIKV NSP2 FL=13µM*;Furin counterscr=-9%;nsP2 NS23 pep=?;Papain cs=-2%;nsP2pro confirm=8µM*;HCV NS3 4A cs=7.3µM*
CCNC(=O)Nc1ccc(OCC(=O)N2CCN(c3ccccn3)CC2)nc1,-14%,
Nc1nc(Nc2ccc(S(N)(=O)=O)cc2)n(C(=S)Nc2c(F)cccc2F)n1,18%,
CCC[C@H](N[C@@H](C)C(=O)N1[C@H](C(=O)O)C[C@@H]2CCCC[C@@H]21)C(=O)O,-13%,
C/C(=C(\CCOC(=O)c1ccccc1)SS/C(CCOC(=O)c1ccccc1)=C(/C)N(C=O)Cc1cnc(C)nc1N)N(C=O)Cc1cnc(C)nc1N,8.8µM*,nsP2 cell sec=-3%;CHIKV NSP2 FL=13µM*;Furin counterscr=-8%;nsP2 NS23 pep=5.8µM*;Papain cs=-9%;nsP2pro confirm=8µM*;HCV NS3 4A cs=5.8µM*
CNc1oc(-c2cccc3c2OC(F)(F)O3)nc1C#N,-4%,
CC(C)(O)c1ccc2c(c1)ncn2-c1cccc(-c2ccccc2C#N)c1,42%,
SMILES,nsP2pro inh,others
CCC(C)/C=C(C)/C=C/C1=CC2=CC(=O)C(C)(O)C(OC(C)=O)C2CO1 (stereo unspecified),-2%,
Cn1c(CCCC(=O)O)nc2cc(N(CCCl)CCCl)ccc21,9.9µM*,nsP2 cell sec=-9%;CHIKV NSP2 FL=16µM*;Furin counterscr=5%;nsP2 NS23 pep=?;Papain cs=253%;nsP2pro confirm=8µM*;HCV NS3 4A cs=?
Cc1ccccc1C(=O)N1CCc2cc(-c3nc(NC(=O)Cc4ccc5c(c4)OCCO5)sc3C)ccc21,-11%,
C[n+]1c2cc(N)ccc2cc2ccc(N)cc21 (tested in a mixture with another compound),?,nsP2 cell sec=?;CHIKV NSP2 FL=-4%;Furin counterscr=?;nsP2 NS23 pep=?;Papain cs=?;nsP2pro confirm=47%;HCV NS3 4A cs=i
CC[C@@H](C)[C@H](NC(=O)C(C)(C)NC(=O)[C@H](CCC(N)=O)NC(=O)C(C)(CC)NC(=O)[C@H](Cc1c[nH]c2ccccc12)NC(C)=O)C(=O)N[C@H](C(=O)NC(C)(C)C(=O)N[C@@H](CC(C)C)C(=O)NC(C)(C)C(=O)N1CCC[C@H]1C(=O)N[C@@H](CCC(N)=O)C(=O)NC(C)(C)C(=O)N1CC(O)C[C@H]1C(=O)NC(C)(CC)C(=O)C1CC[C@@H](C(=O)N[C@@H](Cc2ccccc2)C(=O)NCC(=O)O)N1)C(C)O (stereo partly specified),14%[2.68 µM],
COC(O)(CC(C)C)C1Oc2cc(C)[nH]c(=O)c2O1 (stereo unspecified),8.8µM*,nsP2 cell sec=11%;CHIKV NSP2 FL=-6%;Furin counterscr=-4%;nsP2 NS23 pep=1%;Papain cs=-3%;nsP2pro confirm=-23%;HCV NS3 4A cs=i
COc1ccccc1-n1cnc2cc(C(=O)N3CCCCC3)ccc21,-5%,
[Hg+][c]1ccccc1,0.56µM*,nsP2 cell sec=?;CHIKV NSP2 FL=1µM*;Furin counterscr=1µM*;nsP2 NS23 pep=3.7µM*;Papain cs=-3%;nsP2pro confirm=0.28µM*;HCV NS3 4A cs=0.23µM*
O=C(NCCCc1ccccc1)c1cccc(-c2cc(O)c3ncccc3c2)c1,i,
C=C1C[C@]23C[C@H]1CC[C@H]2[C@@]12CC[C@H](O)[C@@](C)(C(=O)O1)[C@H]2[C@@H]3C(=O)O,-9%,
CC(C)c1nn2c(=O)cc(COC(=O)Cc3ccccc3)nc2s1,-17%,
COC(=O)c1c(NC(=O)CCCOc2cccc(C)c2)sc2c1CCC2,-16%,
OC[C@@]1(O)CO[C@@H](OC[C@H]2O[C@@H](Oc3ccccc3)[C@H](O)[C@@H](O)[C@@H]2O)[C@@H]1O,55%,
O=C(c1cc(Cl)c(O)c(Cl)c1)N1CS(=O)(=O)c2ccccc21,-7%,
C[C@@H]1O[C@@H](O[C@H]2[C@@H]3C=CO[C@@H](O[C@@H]4O[C@H](CO)[C@@H](O)[C@H](O)[C@H]4O)[C@@H]3[C@@]3(CO)O[C@@H]23)[C@H](OC(=O)/C=C/c2ccccc2)[C@H](O)[C@H]1O,23%[10 µM],
COc1ccc(CN(C(=O)COc2ccccc2OC)C2CCS(=O)(=O)C2)cc1 (stereo unspecified),-19%,
Oc1cccc2cc(N3CCCC3)cnc12,-27%,
CCCC1CCN(C(=O)CC(c2ccc3c(c2)OCO3)c2c(O)cc(OC)cc2OC)C1 (stereo unspecified),0%[39.2 µM],
